From PubChem BioAssay AID1159580 (chemical genetic matrix, 2015)
Among all 5,500 compounds or so, about 2,000 (36%) were called active. Inconclusive results (about 18%) are left out. Cut-off read from the data, not from the text of the source: active = normalized growth mostly below about 0.91 (no sharp cut-off); inconclusive = no clear call, values can overlap the other calls; inactive = mostly above about 0.92. The list shows a part of the results.

Assay: chemical genetic growth profiling, strain panel (AID 1159580);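 note: tested at 20 µM; growth read once vehicle control cultures reached saturation at 30 °C; 1 = growth at the plate median or of vehicle wells; lower values mean less growth of the strain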
Details: growth OD
[1] = S. cerevisiae deletion strains, locus YCL061C, strain MRC1, active compounds read low
[2] = S. cerevisiae deletion strains, locus YHR030C, strain SLT2, active compounds read low
[3] = S. cerevisiae deletion strains, locus YJL187C, strain SWE1, active compounds read low

Measured: normalized growth

CNS(=O)(=O)c1cc(Br)ccc1S(=O)c1ccccc1C(=O)O (stereo not given)
active: S. cerevisiae deletion strains, locus YML094W, strain GIM5, active compounds read low 1.15 [resistant]
inactive: S. cerevisiae deletion strains, locus YAL013W, strain DEP1, active compounds read low 1 | S. cerevisiae deletion strains, locus YBR229C, strain ROT2, active compounds read low 1 | [1] 1 | S. cerevisiae deletion strains, locus YDL101C, strain DUN1, active compounds read low 1.05 | S. cerevisiae deletion strains, locus YDR150W, strain NUM1, active compounds read low 1.01 | S. cerevisiae deletion strains, locus YEL061C, strain CIN8, active compounds read low 1.02 | S. cerevisiae deletion strains, locus YGR078C, strain PAC10, active compounds read low 1.01 | [2] 0.98 | S. cerevisiae deletion strains, locus YHR087W, strain rtc3, active compounds read low 1.03 | [3] 1 | S. cerevisiae deletion strains, locus YJR043C, strain POL32, active compounds read low 1 | S. cerevisiae deletion strains, locus YJR075W, strain HOC1, active compounds read low 0.997 | S. cerevisiae deletion strains, locus YKL190W, strain CNB1, active compounds read low 0.982 | S. cerevisiae deletion strains, locus YLR039C, strain RIC1, active compounds read low 1.01 | S. cerevisiae deletion strains, locus YLR058C, strain SHM2 (second series), active compounds read low 0.992 | S. cerevisiae deletion strains, locus YLR085C, strain ARP6, active compounds read low 0.983 | S. cerevisiae deletion strains, locus YLR262C, strain YPT6, active compounds read low 1.02 | S. cerevisiae deletion strains, locus YMR219W, strain ESC1, active compounds read low 1.01 | S. cerevisiae deletion strains, locus YMR263W, strain SAP30, active compounds read low 0.984 | S. cerevisiae deletion strains, locus YMR307W, strain GAS1, active compounds read low 0.942 | S. cerevisiae deletion strains, locus YNL153C, strain GIM3, active compounds read low 1.03 | S. cerevisiae deletion strains, locus YNL298W, strain CLA4 (second series), active compounds read low 0.995 | S. cerevisiae deletion strains, locus YNL322C, strain KRE1, active compounds read low 1.01 | S. cerevisiae deletion strains, locus YNR030W, strain Alg12, active compounds read low 1.03 | S. cerevisiae deletion strains, locus YOL006C, strain TOP1, active compounds read low 0.975 | S. cerevisiae deletion strains, locus YPL055C, strain LGE1, active compounds read low 1.04 | S. cerevisiae deletion strains, locus YPL241C, strain CIN2, active compounds read low 1.04 | S. cerevisiae deletion strains, locus YPR135W, strain CTF4, active compounds read low 1.15 | S. cerevisiae strains, strain wild type, active compounds read low 0.968

CC(=O)NS(=O)(=O)c1ccc(NC(=O)c2ccccc2C(=O)O)cc1
inactive: S. cerevisiae deletion strains, locus YAL021C, strain ccr4, active compounds read low 1.01 | S. cerevisiae deletion strains, locus YAL026C, strain drs2, active compounds read low 1.02 | S. cerevisiae deletion strains, locus YAL030W, strain snc1, active compounds read low 1.02 | S. cerevisiae deletion strains, locus YBL061C, strain skt5, active compounds read low 1.01 | S. cerevisiae deletion strains, locus YBR009C, strain hhf1, active compounds read low 1.03 | S. cerevisiae deletion strains, locus YBR023C, strain chs3, active compounds read low 1.02 | S. cerevisiae deletion strains, locus YBR171W, strain sec66, active compounds read low 1.04 | S. cerevisiae deletion strains, locus YBR231C, strain swc5, active compounds read low 1.01 | S. cerevisiae deletion strains, locus YBR279W, strain paf1, active compounds read low 1.02 | S. cerevisiae deletion strains, locus YCL011C, strain gbp2, active compounds read low 1.01 | S. cerevisiae deletion strains, locus YCL016C, strain dcc1, active compounds read low 1.02 | [1] 1.02 | S. cerevisiae deletion strains, locus YCL069W, strain vba3, active compounds read low 1.02 | S. cerevisiae deletion strains, locus YCR088W, strain abp1, active compounds read low 1.01 | S. cerevisiae deletion strains, locus YDL005C, strain med2, active compounds read low 1.02 | S. cerevisiae deletion strains, locus YDL040C, strain nat1, active compounds read low 1.02 | S. cerevisiae deletion strains, locus YDR001C, strain nth1, active compounds read low 1.01 | S. cerevisiae deletion strains, locus YDR069C, strain doa4, active compounds read low 1.02 | S. cerevisiae deletion strains, locus YDR137W, strain rgp1, active compounds read low 1.04 | S. cerevisiae deletion strains, locus YDR159W, strain sac3, active compounds read low 1.04 | S. cerevisiae deletion strains, locus YDR195W, strain ref2 1.01 | S. cerevisiae deletion strains, locus YDR297W, strain sur2, active compounds read low 1.01 | S. cerevisiae deletion strains, locus YDR334W, strain swr1, active compounds read low 1.01 | S. cerevisiae deletion strains, locus YDR335W, strain msn5, active compounds read low 1.01 | S. cerevisiae deletion strains, locus YDR392W, strain spt3, active compounds read low 1.01 | S. cerevisiae deletion strains, locus YEL003W, strain gim4, active compounds read low 1.01 | S. cerevisiae deletion strains, locus YEL037C, strain rad23, active compounds read low 1.01 | S. cerevisiae deletion strains, locus YEL061C, strain CIN8 (second series), active compounds read low 1.02 | S. cerevisiae deletion strains, locus YER015W, strain faa2, active compounds read low 1.02 | S. cerevisiae deletion strains, locus YER016W, strain bim1, active compounds read low 1.02 | S. cerevisiae deletion strains, locus YER111C, strain swi4, active compounds read low 1.02 | S. cerevisiae deletion strains, locus YER155C, strain BEM2 (second series), active compounds read low 1.05 | S. cerevisiae deletion strains, locus YFR010W, strain ubp6, active compounds read low 1.02 | S. cerevisiae deletion strains, locus YGL167C, strain pmr1, active compounds read low 1.02 | S. cerevisiae deletion strains, locus YGL173C, strain kem1, active compounds read low 1.02 | S. cerevisiae deletion strains, locus YGL227W, strain vid30, active compounds read low 1.02 | S. cerevisiae deletion strains, locus YGL240W, strain doc1, active compounds read low 1.01 | S. cerevisiae deletion strains, locus YGL253W, strain hxk2, active compounds read low 1.02 | S. cerevisiae deletion strains, locus YHR013C, strain ard1, active compounds read low 1.02 | S. cerevisiae deletion strains, locus YHR027C, strain rpn1, active compounds read low 1.02 | [2] 0.958 | S. cerevisiae deletion strains, locus YHR079C, strain IRE1, active compounds read low 0.969 | S. cerevisiae deletion strains, locus YHR142W, strain chs7, active compounds read low 1.04 | S. cerevisiae deletion strains, locus YJL092W, strain hpr5, active compounds read low 1.01 | S. cerevisiae deletion strains, locus YJL095W, strain BCK1 (second series), active compounds read low 1.02 | S. cerevisiae deletion strains, locus YJL095W, strain BCK1, active compounds read low 0.972 | S. cerevisiae deletion strains, locus YJL115W, strain asf1, active compounds read low 1.02 | S. cerevisiae deletion strains, locus YJL129C, strain trk1, active compounds read low 1.03 | S. cerevisiae deletion strains, locus YJL154C, strain vps35, active compounds read low 1.02 | S. cerevisiae deletion strains, locus YJL164C, strain tpk1, active compounds read low 1.01 | S. cerevisiae deletion strains, locus YJL166W, strain qcr8, active compounds read low 1.02 | [3] 1.01 | S. cerevisiae deletion strains, locus YJR066W, strain TOR1, active compounds read low 0.949 | S. cerevisiae deletion strains, locus YKL160W, strain elf1, active compounds read low 1.02 | S. cerevisiae deletion strains, locus YKR026C, strain gcn3, active compounds read low 1 | S. cerevisiae deletion strains, locus YKR091W, strain srl3, active compounds read low 1.01 | S. cerevisiae deletion strains, locus YLL001W, strain dnm1, active compounds read low 1.01 | S. cerevisiae deletion strains, locus YLL026W, active compounds read low 1.02 | S. cerevisiae deletion strains, locus YLL041C, strain sdh2, active compounds read low 1.02 | S. cerevisiae deletion strains, locus YLR027C, strain aat2, active compounds read low 1.02 | S. cerevisiae deletion strains, locus YLR113W, strain HOG1, active compounds read low 0.976 | S. cerevisiae deletion strains, locus YLR221C, strain rsa3, active compounds read low 1.02 | S. cerevisiae deletion strains, locus YLR258W, strain gsy2, active compounds read low 1.01 | S. cerevisiae deletion strains, locus YLR262C, strain YPT6 (second series), active compounds read low 1.03 | S. cerevisiae deletion strains, locus YLR320W, strain mms22, active compounds read low 1.03 | S. cerevisiae deletion strains, locus YLR342W, strain FKS1, active compounds read low 1.01 | S. cerevisiae deletion strains, locus YLR357W, strain rsc2, active compounds read low 1.05 | S. cerevisiae deletion strains, locus YLR370C, strain arc18, active compounds read low 1.02 | S. cerevisiae deletion strains, locus YLR384C, strain iki3, active compounds read low 1.03 | S. cerevisiae deletion strains, locus YML120C, strain ndi1, active compounds read low 1.01 | S. cerevisiae deletion strains, locus YMR058W, strain fet3, active compounds read low 1.04 | S. cerevisiae deletion strains, locus YMR125W, strain sto1, active compounds read low 1.03 | S. cerevisiae deletion strains, locus YMR129W, active compounds read low 1.03 | S. cerevisiae deletion strains, locus YMR205C, strain PFK2, active compounds read low 1.02 | S. cerevisiae deletion strains, locus YMR231W, strain pep5, active compounds read low 1.02 | S. cerevisiae deletion strains, locus YNL071W, strain lat1, active compounds read low 1.02 | S. cerevisiae deletion strains, locus YNL183C, strain NPR1, active compounds read low 0.91 | S. cerevisiae deletion strains, locus YNL209W, strain ssb2, active compounds read low 1.02 | S. cerevisiae deletion strains, locus YNL248C, strain rpa49, active compounds read low 1.02 | S. cerevisiae deletion strains, locus YNL322C, strain KRE1 (second series), active compounds read low 1.01 | S. cerevisiae deletion strains, locus YNR049C, strain mso1, active compounds read low 1.01 | S. cerevisiae deletion strains, locus YOR001W, strain rrp6, active compounds read low 1.02 | S. cerevisiae deletion strains, locus YOR070C, strain gyp1, active compounds read low 1.01 | S. cerevisiae deletion strains, locus YOR080W, strain dia2, active compounds read low 1.01 | S. cerevisiae deletion strains, locus YOR083W, strain WHI5, active compounds read low 1.01 | S. cerevisiae deletion strains, locus YOR106W, strain vam3, active compounds read low 1.03 | S. cerevisiae deletion strains, locus YOR231W, strain MKK1, active compounds read low 0.953 | S. cerevisiae deletion strains, locus YOR265W, strain rbl2, active compounds read low 1.03 | S. cerevisiae deletion strains, locus YOR270C, strain vph1, active compounds read low 1.05 | S. cerevisiae deletion strains, locus YOR290C, strain snf2, active compounds read low 1.04 | S. cerevisiae deletion strains, locus YPL051W, strain arl3, active compounds read low 1.03 | S. cerevisiae deletion strains, locus YPL078C, strain atp4, active compounds read low 1.02 | S. cerevisiae deletion strains, locus YPL106C, strain sse1, active compounds read low 0.991 | S. cerevisiae deletion strains, locus YPL240C, strain hsp82, active compounds read low 1.01 | S. cerevisiae deletion strains, locus YPL256C, strain CLN2, active compounds read low 0.975
